The values that follow come from paper PMC13423814.

Assay [1] addresses Peroxiredoxin-1 (UniProt Q06830).
Assay [2] addresses DNA replication licensing factor MCM2 (UniProt P49736).
In assay [3] the target is Histone H4 (UniProt P62805).
For assay [4], the target named is Serine/arginine-rich splicing factor 1 (UniProt Q07955).
Serine/arginine-rich splicing factor 1, sequence (Q07955 whole entry): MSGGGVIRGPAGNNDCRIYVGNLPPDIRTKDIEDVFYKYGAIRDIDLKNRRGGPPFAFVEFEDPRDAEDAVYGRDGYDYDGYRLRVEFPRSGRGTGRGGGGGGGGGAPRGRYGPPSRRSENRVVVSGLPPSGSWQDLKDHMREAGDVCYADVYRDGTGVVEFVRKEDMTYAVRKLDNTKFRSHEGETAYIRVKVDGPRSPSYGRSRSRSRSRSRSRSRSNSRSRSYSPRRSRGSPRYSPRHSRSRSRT

DNA replication licensing factor MCM2, sequence (P49736 whole entry): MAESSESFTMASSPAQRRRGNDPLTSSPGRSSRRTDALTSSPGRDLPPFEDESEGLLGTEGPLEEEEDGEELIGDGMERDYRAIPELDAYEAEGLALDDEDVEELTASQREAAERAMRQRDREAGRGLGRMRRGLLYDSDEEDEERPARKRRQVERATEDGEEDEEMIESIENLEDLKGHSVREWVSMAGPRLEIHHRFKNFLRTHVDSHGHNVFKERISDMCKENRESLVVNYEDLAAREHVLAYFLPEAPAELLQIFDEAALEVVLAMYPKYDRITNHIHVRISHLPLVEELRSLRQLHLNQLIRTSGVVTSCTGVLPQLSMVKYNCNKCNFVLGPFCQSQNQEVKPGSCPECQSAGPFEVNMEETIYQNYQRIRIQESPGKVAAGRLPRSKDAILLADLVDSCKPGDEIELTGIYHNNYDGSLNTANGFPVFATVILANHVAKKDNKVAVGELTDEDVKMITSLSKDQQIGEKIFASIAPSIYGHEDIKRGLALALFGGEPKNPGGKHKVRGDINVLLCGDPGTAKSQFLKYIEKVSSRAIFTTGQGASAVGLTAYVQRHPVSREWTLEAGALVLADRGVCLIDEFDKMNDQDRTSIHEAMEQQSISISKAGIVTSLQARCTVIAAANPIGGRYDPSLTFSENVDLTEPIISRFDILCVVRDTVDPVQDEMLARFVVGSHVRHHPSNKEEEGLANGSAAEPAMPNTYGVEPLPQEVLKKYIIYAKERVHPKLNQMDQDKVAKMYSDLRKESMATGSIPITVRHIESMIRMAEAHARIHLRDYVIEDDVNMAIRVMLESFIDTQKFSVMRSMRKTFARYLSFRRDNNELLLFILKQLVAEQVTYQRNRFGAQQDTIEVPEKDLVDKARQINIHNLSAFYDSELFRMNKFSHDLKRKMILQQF
Peroxiredoxin-1, sequence (Q06830 whole entry): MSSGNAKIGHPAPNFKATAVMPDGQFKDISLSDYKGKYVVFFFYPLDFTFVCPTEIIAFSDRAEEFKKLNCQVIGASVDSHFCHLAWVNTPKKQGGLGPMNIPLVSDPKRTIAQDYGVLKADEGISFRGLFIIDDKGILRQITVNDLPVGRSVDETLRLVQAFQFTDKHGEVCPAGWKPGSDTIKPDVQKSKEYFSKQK

Take Putative keratin-87 protein, A6NCN2: the “listed as a hit” value in assay [1] was “yes”.
On to “DNA replication licensing factor MCM3, P25205”, for which the “listed as a hit” value in assay [2] was “yes”.
Take Prelamin-A/C, P02545: the “listed as a hit” value in assay [3] is listed as “yes”.
On to “RNA-binding motif protein, X chromosome, P38159”, for which the “listed as a hit” value in assay [4] is “yes”.
